Screening results deposited in PubChem BioAssay by National Center for Advancing Translational Sciences (NCATS).
Shown is part of a subset that was picked to be rich in hits.
Glioma ERSR ind: qHTS for Inducers of the Endoplasmic Reticulum Stress Response (ERSR) in Human Glioma: qHTS. U87-MG GRP78 promoter luciferase reporter, 16 h. Potency, µM, without a hit: at the top dose activation, hits mostly activators. actives 0.02% (n = 420,000). AID 602332, 2012; also: potency is read from the fitted curve at half-maximal effect; series mostly up to about 76 µM; % of control where 0% means no effect; nearly all actives have a fitted effect of over 35% in size
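Stably transfected U87-MG glioma cells carrying a GRP78-based luciferase sensor; 16 h compound incubation. Luminescence end-point read 10 min after Bright-Glo addition at room temperature.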
ClpP mod: qHTS Assay for Activators of ClpP | ATP-dependent Clp protease proteolytic subunit (Bacillus subtilis (strain 168)), P80244 | purified B. subtilis ClpP, FRET peptide cleavage, 20 min | Potency, µM (top dose mostly 57.5 µM), for the others: at the highest dose activity change, negative = active | actives 1.9% (n = 340,000); active = well fitted falling curve with a large enough effect; inconclusive = small, poorly fitted or top-dose-only effect; inactive = no such curve, though single readings can be large or run the other way; also: potency is read from the fitted curve at half-maximal effect; the source files actives as falling curves though it sought activators and does not explain the sign; nearly all actives have a fitted effect of over 65% in size
Target sequence (P80244 whole entry, looked up): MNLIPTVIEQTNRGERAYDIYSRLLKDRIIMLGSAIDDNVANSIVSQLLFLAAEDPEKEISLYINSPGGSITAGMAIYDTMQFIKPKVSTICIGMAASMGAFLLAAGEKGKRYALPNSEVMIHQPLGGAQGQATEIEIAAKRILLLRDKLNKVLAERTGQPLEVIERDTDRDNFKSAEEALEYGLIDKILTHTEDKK
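Buffer: 100 mM Tris/HCl pH8, 100 mM KCl, 0.05% low protease BSA, 2.5% glycerol, 0.01% Tween-20. ClpP 10 microg/mL final; 20 min RT; delta FRET normalized to ADEP and DMSO controls.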
N370S GC mod: qHTS Assay for Inhibitors and Activators of N370S glucocerebrosidase as a Potential Chaperone Treatment of Gaucher Disease | Potency, µM (top dose mostly 59.4 µM), inactives show at the highest dose activity change, negative = inhibition, usual class: inhibitors | N370S GC spleen homogenate, 4MU-glucoside fluorescence | actives 0.092% (n = 330,000) | AID 2101, 2009;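 also: potency is read from the fitted curve at half-maximal effect; 0% = full enzyme activity and -100% = no enzyme basal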
a7 integrin act: qHTS for Activators of Integrin-Mediated Alleviation for Muscular Dystrophy. alpha7betagal myoblasts, beta-gal FDG fluorescence, 48 h. Potency, µM (doses to about 38.3 µM), for the others: at the highest dose activation, actives largely listed as activators. actives 0.064% (n = 350,000). AID 624291, 2012;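 also: potency is read from the fitted curve at half-maximal effect; 100% = response of the positive control SU9516; nearly all actives have a fitted effect of over 60% in size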
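alpha7betagal+/- myoblasts (passage 13, 250/well) treated 48 h at 37C with compounds at 1:260 dilution of DMSO stock. Lysed, then beta-galactosidase activity read as FDG fluorescence (ex 480/em 540) after 30 min, with pre-read for autofluorescence.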
Anesthetic bind: qHTS Assay for Identification of Novel General Anesthetics. Ferritin light chain (Equus caballus), P02791. apoferritin/1-aminoanthracene competitive binding, fluorescence. Potency, µM (titrated, usually from 77.5 µM), inactives show top-dose activity change, negative = displacement, usual class: inhibitors. actives 0.074% (n = 350,000); also: potency is read from the fitted curve at half-maximal effect; % is scaled to controls: 0 for no effect and ±100 for the full control effect; nearly all actives have a fitted effect of over 20% in size
Target sequence (P02791 2-175 limits assumed): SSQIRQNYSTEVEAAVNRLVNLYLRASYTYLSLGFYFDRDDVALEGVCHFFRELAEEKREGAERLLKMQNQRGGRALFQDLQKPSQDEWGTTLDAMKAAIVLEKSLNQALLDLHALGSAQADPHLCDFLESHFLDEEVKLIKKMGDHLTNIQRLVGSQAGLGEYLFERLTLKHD
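Apoferritin-based anesthetic binding model; compound displacement of fluorescent 1-AMA measured as endpoint fluorescence after 10 minutes at room temperature, scaled to free-ligand and complex controls.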
CBFb-RUNX1 inh: qHTS Assay for Compounds Blocking the Interaction Between CBF-beta and RUNX1 for the Treatment of Acute Myeloid Leukemia; Runt-related transcription factor 1 (Homo sapiens) + Core-binding factor subunit beta …; AlphaScreen CBFb-His/RUNX1-biotin binding, biochemical; Potency, µM (top dose mostly 59.8 µM), inactives show at the highest dose activity, negative = inhibition, hits mostly inhibitors; 230,000 tested, under 10 active; AID 1477, 2009; also: % of control where 0% means no effect
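Compounds were screened at multiple concentrations against a preformed CBF-beta(His)/RUNX1(biotin) complex (30 nM of each) for 15 min at room temperature, followed by 90 min with nickel and streptavidin beads and AlphaScreen reading.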
* hit, by the source's call; ? = inconclusive; . = not tested or not shown; [ ] = dose if it differs, or a comment. Unless noted, calls follow the shape of the dose curve; as a rule, active = well fitted curve in the direction sought with a large enough effect; inconclusive = small, poorly fitted or top-dose-only effect, or another doubt; inactive = no such curve, though single readings can be large; an effect the other way counts as inactive or inconclusive.

SMILES	Glioma ERSR ind	ClpP mod	N370S GC mod	a7 integrin act	Anesthetic bind	CBFb-RUNX1 inh
CC(C)(C)CC(=O)OCC(=O)[C@@]12OC(C)(C)O[C@@H]1C[C@H]1[C@@H]3CCC4=CC(=O)C=C[C@]4(C)[C@@]3(F)[C@@H](O)C[C@]12C	-4%	.	.	.	.	.
CC(=O)c1cccc(NC(=S)NC(=O)c2ccc(Cl)cc2)c1	1%	-2%	6%	-13%	-2%	-1%
O=C(Nc1c(C(=O)O)[nH]c2ccccc12)NC1CCCCC1	1%	7.9µM*	-5%[2.35 µM]	-13%	?	-7%
CCOc1cc2[nH]c(=O)n(CCCCC(=O)NCc3ccco3)c(=O)c2cc1OCC	-4%	35µM*	1%	6%	3%	2%
CC(C)c1nn2c(=O)cc(COC(=O)c3ccccc3NC(=O)c3cccc(Cl)c3)nc2s1	-2%	10µM*	.	.	40%	.
O=C(Nc1ccc2c(c1)C(=O)N(CC1CCCO1)C2=O)c1ccccc1Br (stereo not drawn)	-1%	22µM*	2%	-16%	1%	-2%
OC1CCN(Cc2ccc3c(c2)CN(C/C=C/c2ccco2)CCO3)CC1	-7%	.	.	.	.	.
Cc1cnc(-n2ncc(C(=O)N(C)Cc3cccc4ncccc34)c2C(C)C)nc1-c1ccc(F)cc1	-1%	.	.	.	.	.
Nc1c(C(=O)NC2CC2)c2nc3ccccc3nc2n1-c1ccc2c(c1)OCO2	-6%	32µM*	10%	5%	-7%	4%
O=C(CCc1ccc(S(=O)(=O)NCc2ccccc2)cc1)NCc1cccnc1	-4%	14µM*	1%	18%	-12%	11%
CCCC(C)NC(=O)CN1C(=O)c2cccc3cccc1c23 (stereo not drawn)	-5%	22µM*	7%	-28%	190%	.
CCC(=O)Nc1nnc(-c2cccs2)s1	8%	.	0%	0%	-7%	-2%
Nc1c(S(=O)(=O)c2cccc(Cl)c2)c2nc3ccccc3nc2n1CCN1CCOCC1	-3%	32µM*	-21%	-5%[7.66 µM]	-9%	4%
FC(F)(F)COc1ccc(-c2nnc(SCc3ccccc3)o2)cn1	-3%	18µM*	4%	9%	-6%	3%
COCCCNc1nc2ccccc2nc1NS(=O)(=O)c1ccc(C)c(C)c1	0%	.	7%	25%	-5%	20%
COc1ccccc1N1CCN(c2nc(CNC(=O)C3CC34CCCC4)nc3ccccc23)CC1 (stereo not drawn)	-6%	.	.	.	.	.
O=Cc1ccc(CS)cc1	-2%	-4%	.	.	.	.
O=C(NCC1Cc2cc(-c3cncnc3)cc(Cl)c2O1)c1cccc(Cn2cccn2)c1 (stereo not drawn)	-1%	.	.	.	.	.
CCOC(=O)c1ccc2[nH]c(C)c(C)c2c1	?	-8%	.	12%	.	.
O=C(COC(=O)c1ccc(S(=O)(=O)NCc2ccco2)cc1)NC1CCCCCC1	-3%	2%	4%	-12%	35µM*	-1%
O=C(/C=C/c1ccc(F)cc1)NCC1Cc2cccc(-c3ncccn3)c2O1 (stereo not drawn)	-3%	.	.	.	.	.
CCOc1ccc2nc(NCCNC(=O)Nc3ccccc3)c(C#N)cc2c1	-5%	-5%	-2%	6%	15%	10%
COc1ccc2oc(C(=O)OCC(=O)Nc3cccc(S(=O)(=O)N4CCOCC4)c3)c(C)c2c1	1%	.	-23%	-7%	.	.
